Test results as given in PubChem BioAssay AID651610 (Broad Institute, 2012).
Out of some 360,000 compounds screened, about 3,900 (1.1%) were called active.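 Rule for the calls: active = mean replicate inhibition score of at least 50 and every replicate individually at or above 50; inconclusive = only one of the two criteria met; inactive = mean below 50 and not all replicates reaching 50.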 Shown is part of a subset that was picked to be rich in actives.

Test: inhibitors of HIV-1 Env-driven cell-cell fusion, primary screen, HeLa-JRFL effector, CEM21 target cells, luciferase (AID 651610);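 note: 0% = plate neutral controls and 100% = maraviroc near 300 nM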
Details: stronger effect = higher value; at 16.7 µM unless noted

SMILES	inhibition
C[C@@H]1CN([C@H](C)CO)C(=O)Cc2cc(NS(=O)(=O)c3ccc(Cl)cc3)ccc2O[C@H]1CN(C)S(=O)(=O)c1cccs1	-4.91% (inactive)
COc1ccc(CNC(=O)C[C@H]2CC[C@H](NC(=O)Nc3ccc4c(c3)OCO4)[C@H](CO)O2)cc1	15.7% (inactive)
O=C(CNS(=O)(=O)c1cccc(C(F)(F)F)c1)Nc1ccccc1F	-11.7% [at 12.3 µM] (inactive)
[N-]=[N+]=Nc1ccccc1C[C@@]1(C(=O)NCc2ccccc2)N=C(c2ccc(OCCCO)cc2)O[C@@H]1c1ccccc1	42.5% (inactive)
Cc1ccc(-n2c(O)c(C=Nc3ccc(S(=O)(=O)Nc4ncccn4)cc3)c3ccccc3c2=O)cc1C	65% [at 12.3 µM] (active)
CO[C@H]1CN(C)C(=O)c2cc(NC(=O)C3CC3)ccc2OC[C@@H](C)N(CCc2ccccc2)C[C@H]1C	-0.128% (inactive)
C/C=C/c1cnc2c(c1)C(=O)N([C@H](C)CO)C[C@H](C)[C@@H](CN(C)C(=O)Nc1ccc(C(F)(F)F)cc1)O2	0.996% (inactive)
COCC(=O)N1C[C@H](C)[C@@H](OC)CN(C)C(=O)c2cc(NC(=O)c3ccc(OC)cc3)ccc2OC[C@H]1C	-0.959% (inactive)
Cc1ccc(S(=O)(=O)Nc2cccc3c2O[C@H](CN(C)S(=O)(=O)c2cn(C)cn2)[C@H](C)CN([C@H](C)CO)C3=O)cc1	-8.23% (inactive)
CO[C@H]1CN(C)C(=O)c2ccc(NS(=O)(=O)c3ccccc3)cc2OC[C@@H](C)N(Cc2nccs2)C[C@@H]1C	-11.1% (inactive)
CC(C)C(C)NC(=O)COc1nc2ccccc2nc1N(C)C1CCCCC1 (configuration not stated)	17.4% [at 12.3 µM] (inactive)
COc1ccccc1CNC(=O)C[C@H]1C[C@H]2c3cc(NS(=O)(=O)c4ccc(F)cc4)ccc3O[C@H]2[C@@H](CO)O1	-11.5% (inactive)
CCOC(=O)C1=C(CN2CCc3ccccc32)NC(=O)NC1c1cccc([N+](=O)[O-])c1 (configuration not stated)	64.3% [at 12.3 µM] (active)
COc1ccc(C(O)c2nc(-c3ccc4c(c3)OCO4)cs2)cc1 (configuration not stated)	-6.46% [at 12.3 µM] (inactive)
C[C@@H]1CN([C@H](C)CO)C(=O)c2c(c3ccccc3n2C)-c2ccccc2CO[C@H]1CN(C)C(=O)c1ccncc1	1.26% (inactive)
Cc1ccc(S(=O)(=O)N(C)CC(=O)N2CCc3ccccc32)cc1	-5.79% [at 12.3 µM] (inactive)
CC1CCN(C(=O)COC(=O)c2cc(S(=O)(=O)N3CCOCC3)ccc2Cl)CC1	5.19% [at 12.3 µM] (inactive)
C[C@@H]1CN([C@@H](C)CO)C(=O)c2cc(NC(=O)Nc3cccc4ccccc34)ccc2O[C@H]1CN(C)Cc1ccc(Cl)c(Cl)c1	2.97% (inactive)
COc1ccc(/C=N/N(C)C2=NS(=O)(=O)c3ccccc32)cc1OC	1.34% [at 12.3 µM] (inactive)
CCOC(=O)C1=C(c2ccccc2)NC(=O)NC1c1cc(OCC)c(O)c([N+](=O)[O-])c1 (configuration not stated)	-15.8% [at 12.3 µM] (inactive)
Cc1ccc(C(=O)NC23CC4CC(CC(C4)C2)C3)c(Cl)c1	-0.699% [at 12.3 µM] (inactive)

SMILES	inhibition
CCC(CC)c1nnc(NC(=O)C2=COCCO2)s1	-12% [at 12.3 µM] (inactive)
CCCCn1nc(C(=O)Nc2ccc(S(=O)(=O)Nc3ncccn3)cc2)c2ccccc2c1=O	3.69% [at 12.3 µM] (inactive)
Cc1ccccc1-n1cc(CNC(=O)C2CCC(=O)N(C3CC3)C2)cn1 (configuration not stated)	5.76% [at 12.3 µM] (inactive)
CC1(C)OC(=O)C2=C(CC(CCc3ccccc3)OC2c2ccc(Cl)cc2)O1 (configuration not stated)	-17.2% [at 12.3 µM] (inactive)
CCOC(=O)C1CCCN(C(=O)c2cc(-c3cccs3)oc2C)CC1 (configuration not stated)	29.9% [at 12.3 µM] (inactive)
Clc1ccc(C2CC(c3cccs3)n3ncnc3N2)cc1Cl (configuration not stated)	91.8% [at 12.3 µM] (active)
Cc1cc(C(=O)N2CCC(C(=O)O)CC2)c(C(F)(F)F)o1	87.5% [at 12.3 µM] (active)
C[C@@H]1CN([C@@H](C)CO)S(=O)(=O)c2ccc(C#CC3(O)CCCC3)cc2O[C@H]1CN(C)C(=O)c1ccncc1	-22.7% (inactive)
C[C@H](CO)N1C[C@H](C)[C@H](CN(C)S(=O)(=O)c2ccccc2)Oc2c(NC(=O)Nc3ccccc3)cccc2C1=O	-1.17% (inactive)
CCOC(=O)N1CCN(Cc2nc(Cc3cccc(C(F)(F)F)c3)no2)CC1	-3.49% [at 12.3 µM] (inactive)
COc1cccc(S(=O)(=O)N(C)C[C@@H]2Oc3cc(C#CCN(C)C)ccc3S(=O)(=O)N([C@@H](C)CO)C[C@@H]2C)c1	-11.4% (inactive)
COc1cccc(C(=O)Nc2ccc3c(c2)C(=O)N(C)[C@@H]2CC[C@H](CC(=O)NCCCN4CCOCC4)O[C@H]2CO3)c1	-4.21% (inactive)
NC(c1csc(NC(=O)Nc2cccc(C(F)(F)F)c2)n1)C1CCCCC1 (configuration not stated)	61% [at 12.3 µM] (active)
O=C(CN1CCOCC1)Nc1ccc(NC(=O)CN2CCOCC2)c(Cl)c1	-13.8% [at 12.3 µM] (inactive)
CCCCCCSc1ccc([C@@H]2[C@@H]3C(=O)N(CC)C(=O)[C@@H]3[C@]3(C(=O)OC)CCCCN23)cc1OC	73.2% [at 12.3 µM] (active)
C[C@H](CO)N1C[C@H](C)[C@H](CN(C)S(=O)(=O)c2ccc(F)cc2)Oc2ncc(-c3ccc(F)cc3)cc2C1=O	24.9% (inactive)
CN1CCN(CCCCOc2ccccc2-c2ccccc2)CC1	6.99% [at 12.3 µM] (inactive)
O=C(c1ccccc1)N1CCN(C(=O)c2cc3nc(-c4ccccc4)cc(C(F)(F)F)n3n2)CC1	13.3% [at 12.3 µM] (inactive)
O=C(C[C@@H]1C[C@@H]2c3cc(NC(=O)C4CCC4)ccc3O[C@@H]2[C@@H](CO)O1)NCCN1CCCCC1	-4.86% (inactive)
Cc1oc2c(F)c(F)c(F)c(F)c2c1S(=O)(=O)Nc1cccc(C(F)(F)F)c1	55% [at 12.3 µM] (active)
C[C@@H]1CN([C@H](C)CO)S(=O)(=O)c2ccc(-c3ccccc3)cc2O[C@H]1CN(C)C(=O)C1CCC1	19.5% (inactive)

SMILES	inhibition
CN(Cc1c(F)cccc1Cl)C(=O)COC(=O)Cn1cnc2ccccc2c1=O	63.4% [at 12.3 µM] (active)
CC(=O)Nc1ccc(C(=O)/C=C/c2ccc[nH]2)cc1	3.48% [at 12.3 µM] (inactive)
C[C@@H]1CCCCO[C@H](CN(C)C(=O)Nc2ccc(C(F)(F)F)cc2)[C@@H](C)CN([C@@H](C)CO)C(=O)c2cc(NS(=O)(=O)c3cccs3)ccc2O1	3.25% (inactive)
C[C@H](O)C#Cc1cnc2c(c1)C(=O)N([C@H](C)CO)C[C@@H](C)[C@H](CN(C)CC1CCCCC1)O2	-6.75% (inactive)
CC[C@]1(C(=O)OC)[C@H]2C(=O)N(Cc3ccccc3)C(=O)[C@H]2[C@H]2CN=C(SCc3ccccc3)N21	93.6% [at 12.3 µM] (active)
N#C[C@@H]1[C@@H](c2ccc(-c3ccccc3F)cc2)[C@@H](CO)N1C(=O)C1CC1	-18.6% (inactive)
C[C@H]1CN([C@@H](C)CO)C(=O)Cc2cc(NC(=O)Cc3ccccc3)ccc2O[C@H]1CN(C)S(=O)(=O)c1cccs1	98.7% [at 12.3 µM] (active)
CCN1C(=O)[C@H]2[C@@H](c3ccc(C(F)(F)F)cc3)N[C@]3(CCCN(Cc4ccc(Br)cc4)C3=O)[C@H]2C1=O	-31.5% [at 12.3 µM] (inactive)
CN(C)C(=O)c1cccc(-c2cnc3sc(NCc4ccc5c(c4)OCO5)nn23)c1	68.4% [at 12.3 µM] (active)
COc1ccc(S(=O)(=O)Nc2ccc3c(c2)C(=O)N([C@H](C)CO)C[C@@H](C)[C@H](CN(C)C(=O)Nc2ccc4c(c2)OCO4)O3)cc1	12% (inactive)
C[C@H]1CCCCO[C@H](CN(C)C(=O)Nc2ccc3c(c2)OCO3)[C@@H](C)CN([C@@H](C)CO)C(=O)c2cc(NC(=O)Nc3ccccc3)ccc2O1	-15.3% (inactive)
COc1ccc(NC(=O)N(C)C[C@H]2Oc3ccc(NC(=O)NC(C)C)cc3CC(=O)N([C@H](C)CO)C[C@H]2C)cc1	2.47% (inactive)
C[C@H](CO)N1C[C@H](C)[C@H](CN(C)CC2CCCCC2)OCCCC[C@H](C)Oc2ccc(NC(=O)c3ccncc3)cc2C1=O	-17.1% (inactive)
COc1ccc(C(CNC(=O)c2ccc(NS(=O)(=O)c3ccc(F)c(C)c3)cc2)N(C)C)cc1 (configuration not stated)	-1.84% [at 12.3 µM] (inactive)
C[C@@H]1CN([C@@H](C)CO)C(=O)c2c(c3ccccc3n2C)-c2ccccc2CO[C@@H]1CN(C)S(=O)(=O)CC(F)(F)F	-10.3% (inactive)
COc1ccccc1CNC(=O)C1CCN(S(C)(=O)=O)CC1	-69% [at 12.3 µM] (inactive)
C[C@@H]1CN([C@H](C)CO)C(=O)Cc2cc(NC(=O)CCCN(C)C)ccc2O[C@@H]1CN(C)S(=O)(=O)c1cccs1	-1.4% (inactive)
CCN(C(=O)CN1C(=O)/C(=C/c2ccc(F)cc2)SC1=S)C1CCS(=O)(=O)C1 (configuration not stated)	-11.4% [at 12.3 µM] (inactive)
CN1CCN(C(=O)C[C@H]2C[C@@H]3c4cc(NC(=O)NC5CCCC5)ccc4O[C@@H]3[C@@H](CO)O2)CC1	-8.97% (inactive)
C[C@H](CO)N1C[C@H](C)[C@@H](CN(C)CC2CC2)Oc2ccc(NC(=O)Nc3ccccc3)cc2CC1=O	-2.58% (inactive)
